Values joined by “and” are separate entries in the source; they are usually repeats but may differ in a detail not shown here. Identical values can stand only once. Out of some 4,400 compounds screened, about 390 (8.9%) showed an effect of 50% or more. Only a selection was taken, and strong results are over-represented in it overall.
Tested on: Trypanosoma brucei
Assay: DNDI: Inhibition of Human African Trypanosomiasis, SBRI 427, in vitro at 2 ug.mL-1
Format: functional

SMILES | % inhibition
Cc1ccc(-c2nc(CN3CCC(N4CCCC4)CC3)co2)cc1 | 60%
COc1cccc(CNCc2coc(-c3ccccc3C)n2)c1 | 15%
CC(C)COc1ncccc1/C(=N/O)NCC(C)(C)C | 95%
COc1cccc(OC)c1CNCc1coc(-c2ccc(C(C)(C)C)cc2)n1 | 100%
NCCc1cn(Cc2coc(-c3ccccc3Br)n2)cn1 | -5%
COCCN/C(=N\O)c1cccnc1Oc1cccc(C)c1C | 0%
COc1ccc(CN/C(=N\O)c2cccnc2Oc2ccc(SC)c(C)c2)cc1 | 4%
CCOc1cccc(-c2nc(CNCCC3CCCN3C)co2)c1 (configuration not stated) | 99%
Oc1ccc(-c2nc(CNCc3ccccc3C(F)(F)F)co2)cc1 | 18%
O/N=C(\NCc1cc(F)cc(F)c1)c1ccc(Oc2c(F)c(F)cc(F)c2F)nc1 | 10%
O/N=C(\NCc1cccs1)c1cccnc1Oc1c(F)cccc1F | 73%
CCOC(=O)C1CCCN(Cc2coc(-c3ccccc3Cl)n2)C1 (configuration not stated) | 4%
CCN(Cc1coc(-c2ccccc2C)n1)c1ccc2c(c1)OCO2 | 13%
Cc1ccc(/C(=N/O)N2c3ccccc3CCC2C)c(Oc2cccc(F)c2)n1 (configuration not stated) | 34%
COc1ccc(CN/C(=N\O)c2ccc(C)nc2Oc2cccc3c2CCCC3)cc1 | 1%
C=CCN(C)Cc1coc(-c2cccc(OC)c2)n1 | 27%
COc1ccc(-c2nc(CNC(C)c3ccccc3)co2)cc1 (configuration not stated) | 3%
CCOc1ccc(-c2nc(CNC3C[C@H]4C[C@@H]([C@@H]3C)C4(C)C)co2)cc1 (some centres not stated) | -5%
CC(C)(C)COc1ncccc1/C(=N/O)N1CCCC1 | 0%
O/N=C(\NCc1ccncc1)c1ccc(Oc2ccc3oc4ccccc4c3c2)nc1 | -14%
CCOc1ccccc1-c1nc(CN(C)CC2OCCO2)co1 | -5%
COc1ccc(Oc2nc(C)ccc2/C(=N/O)N2CCSC2)cc1 | 27%
Cc1cc(C)cc(CN/C(=N\O)c2ccc(Oc3cccc(C)c3)nc2)c1 | 19%
COCCN(/C(=N\O)c1ccc(Oc2ccc3oc4ccccc4c3c2)nc1)C(C)C | 7%

SMILES | % inhibition
CC1CCCCN1CCCNCc1coc(-c2ccc(F)cc2)n1 (configuration not stated) | 72%
Brc1ccc(-c2nc(CN3CCCCCC3)co2)cc1 | 72%
COc1ccc(OC)c(NCc2coc(-c3ccco3)n2)c1 | -5%
CCCN(Cc1coc(-c2cccc(F)c2)n1)C(C)CC (configuration not stated) | -4%
COCCN(Cc1coc(-c2ccccc2C)n1)C(C)C | -31%
Cc1ccc(/C(=N/O)NCc2cccs2)c(Oc2cc(Cl)ccc2Cl)n1 | 16%
Oc1ccc(-c2nc(CNC3C[C@H]4CC[C@@H]3C4)co2)cc1 (some centres not stated) | 11%
CCOc1ccccc1CN/C(=N\O)c1ccc(Oc2ccc(Cl)cc2)nc1 | 1%
Cc1cc(C)cc(CN/C(=N\O)c2ccc(C)nc2Oc2cc(Cl)ccc2Cl)c1 | 64%
COCCN(CCOC)Cc1coc(-c2cccc(C)c2)n1 | 13%
CCN(CC)Cc1coc(-c2cccc(OC)c2)n1 | 11%
COc1ccc(CCN(C)Cc2coc(-c3ccc(F)cc3)n2)cc1OC | -7%
COc1ccc(-c2nc(CNCc3cccc(C(F)(F)F)c3)co2)cc1 | -13%
CC1CC(C)CN(Cc2coc(-c3cccs3)n2)C1 (configuration not stated) | 2%
CCOc1ccccc1CN/C(=N\O)c1cccnc1Oc1ccc(F)cc1 | 5%
Cc1ccc(-c2nc(CNC(C)(C)CC(C)(C)C)co2)cc1 | 19%
Cc1ccc([C@@H](C)NCc2coc(-c3ccc(Cl)cc3Cl)n2)cc1 | 14%
CCOc1ccccc1CN/C(=N\O)c1ccnc(Oc2ccc(F)c(F)c2)c1 | 13%
O/N=C(\NCc1cccnc1)c1cccnc1Oc1ccc2ccccc2c1 | -6%
Cc1cn(/C(=N\O)c2cccnc2Oc2c(F)cccc2F)cn1 | -7%
O/N=C(\NC1CCC1)c1cccnc1OCC1CCCCC1 | 99%
Cc1ccccc1-c1nc(Cn2ncc3c2CCCC3)co1 | -16%
Cc1ccccc1-c1nc(CN(Cc2ccccc2)C(C)C)co1 | 7%
CC(C)(C)COc1ncccc1/C(=N/O)NCc1ccccc1 | 17%

SMILES | % inhibition
Cc1ccc(/C(N)=N/O)c(Oc2cccc3ccc(C)nc23)n1 | 13%
CC1CC(N/C(=N\O)c2cccnc2Oc2ccc(-n3cncn3)cc2)CC(C)(C)C1 (configuration not stated) | 41%
O/N=C(\NCC1CCCO1)c1ccc(Oc2ccc(-n3ccnc3)cc2)nc1 (configuration not stated) | 32%
COc1cc(C)ccc1Oc1nc(C)ccc1/C(=N/O)NCc1c(F)cccc1F | 95%
O/N=C(/c1ccc(Oc2cccc3c2CCCC3)nc1)N1CCN(c2ccc(F)cc2)CC1 | 26%
CC1CCC(N/C(=N\O)c2ccnc(Oc3cccc4cccnc34)c2)CC1 (configuration not stated) | 95%
CC(C)(C)CN/C(=N\O)c1ccnc(Oc2ccc(F)c(Cl)c2)c1 | 96%
Cn1nc(C(C)(C)C)cc1NCc1coc(-c2ccc(C(C)(C)C)cc2)n1 | -5%
Cc1cccc(Oc2ncccc2/C(=N/O)N2CCC=N2)c1C | 2%
CCC(CC)N/C(=N\O)c1cccnc1OCC1CCCCC1 | 98%
CCC(NCc1coc(-c2ccc(Cl)cc2Cl)n1)c1ccccc1 (configuration not stated) | 5% and 14%
Cc1ccccc1-c1nc(CNCc2ccccn2)co1 | 15%
COc1ccc(Oc2ncccc2/C(=N/O)N2C(C)CCC2C)cc1 (configuration not stated) | -10%
Cc1ccc(/C(=N/O)NCc2ccccc2C)c(Oc2cc(Cl)ccc2Cl)n1 | 18%
COc1cccc(-c2nc(Cn3ccnc3C(C)C)co2)c1 | 5%
O/N=C(\NC1CCC1)c1cccnc1Oc1ccccc1OCc1ccccc1 | 97%
Cc1cc(C)cc(CN/C(=N\O)c2cccnc2OCC(C)(C)C)c1 | -8%
Oc1ccc(-c2nc(CNC3CCCCCCCCCCC3)co2)cc1 | 60%
Cc1cn(Cc2coc(-c3cccc(F)c3)n2)c(-c2ccccc2)n1 | -9%
CC(C)COc1ncccc1/C(=N/O)N1C(C)CCC1C (configuration not stated) | -2%
COc1ccc(Oc2ncccc2/C(=N/O)NC2CCc3ccccc32)cc1 (configuration not stated) | 97%
O/N=C(\NCc1cc(F)ccc1F)c1cccnc1Oc1ccc(Cl)cc1 | 12%
O/N=C(/c1ccnc(Oc2ccc(F)c(Cl)c2)c1)N1CCSC1 | -2%
Brc1ccccc1-c1nc(CNCCN2CCCCC2)co1 | -1%

SMILES | % inhibition
c1ccc2c(-c3nc(CNCc4ccncc4)co3)cccc2c1 | 6%
O/N=C(/c1ccnc(Oc2ccc(F)c(Cl)c2)c1)N1CCN(c2ccc(F)cc2)CC1 | 34%
CC(C)COc1ncccc1/C(=N/O)N1C(C)CCCC1C (configuration not stated) | 6%
Cc1ccc(/C(=N/O)N2CCCCC2)c(Oc2ccc3oc4ccccc4c3c2)n1 | 7%
Cc1ccc2cccc(Oc3cc(/C(=N/O)NCc4c(F)cccc4F)ccn3)c2n1 | 17%
O/N=C(\NCC1CCCO1)c1ccc(Oc2ccc(Cl)cc2)nc1 (configuration not stated) | 47%
CCC(CC)N/C(=N\O)c1ccc(Oc2cc(Cl)ccc2Cl)nc1 | 84%
COc1ccc(Oc2cc(/C(=N/O)NCc3ccccc3C)ccn2)cc1 | 21%
Cc1cc(C)cc(CN/C(=N\O)c2cccnc2Oc2ccc3ccccc3c2)c1 | 70%
N/C(=N\O)c1cccnc1OCc1ccccc1 | 9%
Cc1ccc(N2CCN(Cc3coc(-c4ccccc4F)n3)CC2)c(C)c1 | -17%
Clc1ccc(-c2nc(CNC3C[C@H]4CC[C@@H]3C4)co2)c(Cl)c1 (some centres not stated) | 52%
Clc1ccc(-c2nc(CNCc3ccncc3)co2)c(Cl)c1 | 9%
COc1ccc(CN/C(=N\O)c2cccnc2Oc2ccc3c(c2)CCCC3)cc1 | 8%
COc1cccc(CN/C(=N\O)c2cccnc2OC2CCC2)c1 | -1%
Cc1ccc(/C(=N/O)n2nc(C)cc2C)c(Oc2ccc3ccccc3c2)n1 | 6%
O/N=C(\NC1CC1)c1ccc(Oc2ccc3oc4ccccc4c3c2)nc1 | 82%
CCC1CCCCN1Cc1coc(-c2cccc3ccccc23)n1 (configuration not stated) | 84%
COc1ccc(Oc2ncccc2/C(=N/O)NCc2ccco2)cc1 | -14%
CC1CCC(N/C(=N\O)c2cccnc2Oc2c(F)cccc2F)CC1 (configuration not stated) | 99%
C=CCc1ccc(Oc2cc(/C(=N/O)NCc3cccnc3)ccn2)c(OC)c1 | 3%
COc1ccccc1CN/C(=N\O)c1cccnc1Oc1ccc(C(C)C)cc1 | -4%
CN(/C(=N\O)c1cccnc1Oc1ccc(-n2cncn2)cc1)C1CCCCC1 | 14%
O/N=C(\NC1CCCCC1)c1cccnc1Oc1c(F)cccc1F | 99%

SMILES | % inhibition
COc1ccc(Oc2ncccc2/C(=N/O)NCc2cccs2)cc1 | 37%
Cc1ccc(/C(=N/O)N2C(C)CCCC2C)c(Oc2ccc(F)cc2)n1 (configuration not stated) | 28%
N/C(=N\O)c1ccc(Oc2ccc(Cl)cc2)nc1 | 15%
Cc1ccc(/C(=N/O)NC2CCc3ccccc32)c(Oc2cccc(F)c2)n1 (configuration not stated) | 23%
CN1CCCC1CCN/C(=N\O)c1cccnc1Oc1ccc(Cl)cc1 (configuration not stated) | -1%
Cc1ccc(Oc2nc(C)ccc2/C(=N/O)N2CCSC2)c(C)c1 | 26%
Cc1cn(Cc2coc(-c3cccc(F)c3)n2)c(C)n1 | 5%
Fc1ccc(-c2nc(CNC3CCc4ccccc43)co2)cc1 (configuration not stated) | 28%
Oc1ccc(-c2nc(CN3CCc4ccccc4C3)co2)cc1 | 8%
CCOc1cccc(-c2nc(CN3CCN(c4cc(C)nc5ccccc45)CC3)co2)c1 | 11%
CN1CCCC1CCNCc1coc(-c2ccccc2Br)n1 (configuration not stated) | 57%
Cc1cc(C)cc(Oc2ccc(/C(=N/O)NCC3CCCO3)cn2)c1 (configuration not stated) | -3%
CC1CCc2ccccc2N1/C(=N\O)c1ccc(Oc2cccc3c2OC(C)(C)C3)nc1 (configuration not stated) | 10%
c1coc(-c2nc(CNC3CCc4ccccc43)co2)c1 (configuration not stated) | 17%
CCC(CC)N/C(=N\O)c1ccc(C)nc1Oc1ccc(F)c(Cl)c1 | 100%
CC1CCCN1/C(=N\O)c1ccc(Oc2ccc3oc4ccccc4c3c2)nc1 (configuration not stated) | -6%
COc1ccc(Oc2nc(C)ccc2/C(=N/O)NCc2ccccc2F)cc1 | -6%
C#CC(CC)(CC)NCc1coc(-c2ccc(OC)cc2)n1 | -8%
Fc1cccc(-c2nc(CN3CCC4CCCCC4C3)co2)c1 (configuration not stated) | 0%
CCc1ccc(Oc2ncccc2/C(=N/O)NC(C)COC)cc1 (configuration not stated) | 87%
O/N=C(/c1cccnc1OCc1ccccc1F)n1ccnc1 | -10%

From ChEMBL document CHEMBL1857833, “Screening and optimization of specific chemical series against human African Trypanosomiasis (HAT)”
